Experimental data from PubChem BioAssay AID493175 (National Center for Advancing Translational Sciences (NCATS), 2011).
Inconclusive results are not listed. A number with no mark means an inactive call. Activity calls are given as the source filed them. The call rests on the fitted dose curve; in most records, active means well fitted curve in the direction sought with a large enough effect; inconclusive means small, poorly fitted or top-dose-only effect, or another doubt; inactive means no such curve, though single readings can be large or run the other way.

Target: Luciferin 4-monooxygenase (Photinus pyralis) (UniProt P08659)
Test: miR-21 counterscreen using purified firefly luciferase
Conditions: purified P. pyralis luciferase, luminescence; series mostly up to 57.5 µM
Text: MLPCN Grant: 1 R21 NS059478-01 Assay Provider: Qihong Huang, The Wistar Institute NCGC Assay Overview: MicroRNAs (miRNAs) are endogenously encoded small (~20-25 nucleotides), nonprotein-coding RNAs that are involved in post-transcriptional repression of target messenger RNAs (mRNAs) (Le and Hannon, 2004). Estimated to be involved in the regulation of 30% of all protein-coding mRNAs (Filipowicz et al., 2008), miRNAs play a significant role in many biological processes including cellular differentiation and tissue development (Ghildiyal and Zamore, 2009). […] Compounds active in the miR-21 FLuc assay were clustered using Leadscope and active chemical series were prioritized based on chemical properties, potential for medicinal chemistry optimization, and SAR. Within each chemical series, representative compounds were re-acquired to test for activity in a secondary assay based on the quality of their CRC, efficacy, and potency. This secondary assay to determine if compounds active in the miR-21 FLuc assay were just luciferase inhibitors. Compounds found active in both the miR-21 FLuc and purified FLuc assays are considered as false positives. Keywords: NIH Roadmap, MLPCN, MLSMR, qHTS, miR-21, firefly luciferase, FLuc, miRNA.
NCGC Assay Protocol Summary: Reagents: 50mM Tris acetate, pH 7.5; 10mM Mg acetate; 10uM D-luciferin (Sigma #L9504); 10uM ATP; 0.01% Tween-20; 0.05% BSA; 10nM P. pyralis luciferase (Sigma #L9506) Control compounds used were two known firefly luciferase inhibitors (compounds (2) and (5) in Auld et al., 2010), and DMSO. Assay Summary: Three microliters containing firefly luciferase substrates in buffer (final concentrations: 50mM Tris acetate, pH 7.5, 10mM Mg acetate, 0.01% Tween-20, 0.05% BSA, 10uM D-luciferin, and 10uM ATP) are dispensed into each well of a Greiner white, solid-bottom 1536-well format plate using a flying reagent dispenser (FRD). These assay plates were then treated with 23nL of compound or DMSO using a Kalypsys pin tool, which allows for delivery of a 6-point interplate titration of each compound to the assay plate (quantitative HTS), with a final compound concentrations ranging from approximately 60 µM to 7pM. One microliter of firefly luciferase in […] Tris-acetate buffer was then delivered by FRD to each well for a final enzyme concentration of 10nM. Luciferase activity was then measured using a ViewLux CCD imager (PerkinElmer), with an average exposure time of 2-30 seconds (2X binning, medium/high gain).

Luciferin 4-monooxygenase (Photinus pyralis), sequence (P08659 whole entry, looked up): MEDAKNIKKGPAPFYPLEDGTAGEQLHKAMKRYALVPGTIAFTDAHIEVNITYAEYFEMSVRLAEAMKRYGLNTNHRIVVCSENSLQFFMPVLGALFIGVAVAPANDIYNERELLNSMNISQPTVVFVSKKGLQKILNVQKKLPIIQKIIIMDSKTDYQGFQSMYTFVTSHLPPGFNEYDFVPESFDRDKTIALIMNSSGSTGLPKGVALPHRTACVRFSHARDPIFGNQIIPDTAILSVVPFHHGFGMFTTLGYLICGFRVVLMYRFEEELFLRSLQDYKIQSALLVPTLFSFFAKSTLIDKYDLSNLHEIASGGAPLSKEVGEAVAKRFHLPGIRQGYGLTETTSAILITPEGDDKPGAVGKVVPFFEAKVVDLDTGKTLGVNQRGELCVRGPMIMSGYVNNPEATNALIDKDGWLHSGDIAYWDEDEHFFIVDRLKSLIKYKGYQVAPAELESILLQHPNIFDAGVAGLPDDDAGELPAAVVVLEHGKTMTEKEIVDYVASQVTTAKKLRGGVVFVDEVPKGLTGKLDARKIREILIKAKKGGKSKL

| SMILES | outcome | activity change, negative = inhibition |
| --- | --- | --- |
| CC1=C(c2ccc(C)c(C)c2)S(=O)(=O)N=C1N1CCC(C(=O)NCCc2ccc(Cl)cc2)CC1 | inactive |  |
| CCc1ccc2oc(C(=O)Nc3nonc3CC)c(C)c2c1 | inactive |  |
| c1ccc(C2=Nn3c(nnc3-c3cc(-c4ccccc4)n[nH]3)SC2)cc1 |  | -18.1% [at 2.3 µM] |
| O=C(CSc1nnc(-c2ccc(O)cc2)o1)Nc1ccccc1Br | inactive |  |
| Cn1c(=O)[nH]c2cc(-c3noc(-c4ccc(F)cc4)n3)ccc21 | inactive |  |
| Cc1cccc(-c2nsc(SCC(=O)Nc3ccc4c(c3)OCO4)n2)c1 | inactive |  |
| COc1ccc(C(=O)Nc2nnc(C(C)C)s2)cc1OC | inactive |  |
| Cc1cccc(OCc2nnc(SCC(=O)Nc3ccc(N4CCOCC4)cc3)o2)c1 | inactive |  |
| Cc1cc(SCC(=O)Nc2nsc(-c3ccc(C(C)(C)C)cc3)n2)nc2ccccc12 | inactive |  |
| Cc1ccc(-c2csc(NC(=O)CSc3nc4ccccc4o3)n2)cc1 | inactive |  |
| CCS(=O)(=O)c1ncc(Cl)c(C(=O)Nc2ccc(S(=O)(=O)N(C)c3ccccc3)cc2)n1 | inactive |  |
| c1ccc(CSc2nnc3ccc(-c4cccs4)nn23)nc1 | inactive |  |
| O=C(CSc1nnc(-c2cccnc2)o1)Nc1cccc(Cl)c1 | inactive |  |
| COc1ccc(OCC(=O)Nc2ccc(-c3nc4cc(Cl)ccc4o3)cc2)cc1 | inactive |  |
| Cc1ccc(CNc2nc(-c3ccco3)nn2S(C)(=O)=O)cc1 | inactive |  |
| C[C@]12CC[C@H]3C(=CCc4cc(O)ccc43)[C@@H]1CCC2=O | inactive |  |
| CSc1nsc(SCC(=O)Nc2ccc(F)cc2F)n1 | inactive |  |
| COCc1cc(C)nc2sc(C(=O)OC(C)C)c(N)c12 |  | -1.1% [at 2.3 µM] |
| N#Cc1cc2cc3c(cc2nc1SCC(=O)N1CCOCC1)OCO3 | inactive |  |
| CS(=O)(=O)n1nc(-c2ccc(Cl)cc2)nc1SCc1ccccc1 | inactive |  |

| SMILES | outcome | activity change, negative = inhibition |
| --- | --- | --- |
| COc1ccc(CNc2nc(-c3ccco3)nn2C(=O)CC(C)C)cc1 | inactive |  |
| Cc1cccc(N2CCN(C(=O)C3CCN(c4ncnc5c4nc4n5CCCCC4)CC3)CC2C)c1 (centres undefined) | inactive |  |
| COc1ccccc1C(=O)n1nc(-c2ccco2)nc1NCc1ccc(Cl)cc1 | inactive |  |
| Nc1c(-c2nc(-c3cccs3)no2)nnn1-c1cccc(F)c1 | inactive |  |
| CC(=O)Nc1nc2c(C)cc(NC(=O)C3CCCCC3)cc2s1 | inactive |  |
| Cc1ccc(C)c(Nc2nc3nonc3nc2Nc2cccc(C)c2C)c1 | inactive |  |
| COc1ccc(CCNc2ncnc3c2cnn3-c2cc(Cl)ccc2C)cc1 | inactive |  |
| CS(=O)(=O)c1ncc(Cl)c(C(=O)Nc2ccc3ccccc3c2)n1 | inactive |  |
| Fc1cccc(Cl)c1CSc1nnc2ccccn12 | inactive |  |
| COc1ccc(-c2nc(SCc3ccccc3)n(S(C)(=O)=O)n2)cc1 | inactive |  |
| Nc1c(-c2nc(-c3ccncc3)no2)nnn1CC(=O)Nc1ccccc1 | inactive |  |
| Cc1cccc(-c2nnc(SCC(=O)Nc3ccc(C)c(C)c3)o2)c1 | inactive |  |
| COc1cc(Cl)c(C)cc1Nc1c2c(nc3ccccc13)CCC2 | inactive |  |
| Fc1ccccc1CSc1nnc(-c2cnccn2)n1Cc1ccco1 | inactive |  |
| CC(C)C(=O)Nc1nc2c(s1)CC(C(C)(C)C)CC2 (centres undefined) | inactive |  |
| CC(C)(C)C1CCc2nc(NC(=O)Cc3cn4ccsc4n3)sc2C1 (centres undefined) |  | 0.54% [at 2.3 µM] |
| O=C(c1ccc(Cl)cc1)n1nc(-c2ccccc2)nc1NCc1ccco1 | inactive |  |
| COc1cccc(C(=O)Nc2ccc3nc(N4CCN(c5ncccn5)CC4)cc(C)c3c2)c1OC | inactive |  |
| COCC(=O)Nc1c(C(=O)Nc2ccc3c(c2)OCCO3)oc2ccccc12 | inactive |  |
